Sampled rows, rich in hits. Any-hit rate of the full collection: about 4.8%.
hcDAF-12 act: activates DAF-12 receptor from parasite H. contortus. HEK293 hcDAF-12 lit1-tk-luc reporter, luminescence; 0% DMSO, 100% Δ7-dafachronic acid. activation, % at 6.8 µM. 370,000 compounds, 1.4% hits;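 active = activation above the mean of all tested compounds plus 3 SD, cut at about 5.5% in these data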;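 also: 100% = response to 3 µM Δ7-dafachronic acid high control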
DAX1 inh-1: inhibitors of human orphan nuclear receptor DAX1 (NR0B1) | P51843 | HEK293 Gal4-DAX1 luciferase reporter, luminescence | inhibition, % at 6.75 µM | 340,000 compounds, 0.99% hits | AID 504766;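 active = inhibition above the mean over all tested compounds plus 3 SD, cut at about 4.2% in these data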;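 also: 0% = DAX1-transfected cells with DMSO and 100% = empty-vector control cells with DMSO; inhibition shows as a rise in luminescence from relieved DAX1 repression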
Target sequence (P51843 207-470 limits assumed): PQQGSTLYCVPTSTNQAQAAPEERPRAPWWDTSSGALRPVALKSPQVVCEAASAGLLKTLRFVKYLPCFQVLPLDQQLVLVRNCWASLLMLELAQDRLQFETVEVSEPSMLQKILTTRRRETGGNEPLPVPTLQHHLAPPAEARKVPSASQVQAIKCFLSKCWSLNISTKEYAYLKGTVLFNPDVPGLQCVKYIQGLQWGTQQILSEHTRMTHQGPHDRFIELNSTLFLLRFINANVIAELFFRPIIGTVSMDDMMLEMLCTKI
ssDAF-12 act: activators of S. stercoralis DAF-12 nuclear receptor. activation, % at 6.8 µM. 370,000 compounds, 1% hits. HEK293 ssDAF-12/GRIP1 lit1-tk-luc reporter, luminescence; % of 3 µM dafachronic acid response;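 active = activation above the mean over all tested compounds plus 3 SD, cut at about 0.9% in these data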;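 also: 0% = DMSO-only wells and 100% = 3 µM delta7-dafachronic acid wells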
hgDAF-12 ag: activates the H. glycines DAF-12 receptor ligand-binding domain; HEK293 GAL4-hgDAF12 UAS-luciferase reporter, agonist luminescence; normalized to butyrate control; 370,000 compounds, 1.8% hits; activation, % at 6.8 µM; AID 687014;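 active = activation above a cutoff set at the mean of all screened compounds plus 3 SD, cut at about 10% in these data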;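 also: 0% = DMSO wells and 100% = sodium butyrate wells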
Rev-erbA mod: Rev-erb alpha (human) modulation; Rev-erbα–FITC-DNA binding, fluorescence polarization, 90 min; activity, % at 10 µM; 370,000 compounds, 0.79% hits;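 active = activity above about 14%, limit read from the data; passing the limit was not always enough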;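 also: 0% = DMSO wells with 35 nM protein and 100% = DMSO wells with 750 nM protein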
DAX1 inh-2: inhibitors of DAX1 repression of SF-1 activated StAR promoter; HEK293T StAR-luciferase reporter, SF-1/DAX-1 repression relief; inhibition, % at 6.8 µM; 370,000 compounds, 1.1% hits;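 active = inhibition above the mean over all tested compounds plus 3 SD, cut at about 3.6% in these data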;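 also: 0% = DAX-1 cells with DMSO and 100% = cells lacking DAX-1 with DMSO; higher inhibition means more luminescence from relief of DAX-1 repression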
DAX1 inh confirm: NR0B1 (human) inhibition, confirmation; 2,400 compounds, 87% hits; shares compounds with DAX1 inh-2; HEK293T StAR-promoter luciferase reporter, SF-1/DAX-1 repression; inhibition, % at 6.8 µM;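 active = inhibition above the average of every tested compound plus 3 SD, cut at about 3.8% in these data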;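 also: 0% = DAX-1 cells with DMSO and 100% = no DAX-1 control cells with DMSO; active compounds raise luminescence by relieving repression of the StAR reporter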
Target sequence (P51843 whole entry, looked up): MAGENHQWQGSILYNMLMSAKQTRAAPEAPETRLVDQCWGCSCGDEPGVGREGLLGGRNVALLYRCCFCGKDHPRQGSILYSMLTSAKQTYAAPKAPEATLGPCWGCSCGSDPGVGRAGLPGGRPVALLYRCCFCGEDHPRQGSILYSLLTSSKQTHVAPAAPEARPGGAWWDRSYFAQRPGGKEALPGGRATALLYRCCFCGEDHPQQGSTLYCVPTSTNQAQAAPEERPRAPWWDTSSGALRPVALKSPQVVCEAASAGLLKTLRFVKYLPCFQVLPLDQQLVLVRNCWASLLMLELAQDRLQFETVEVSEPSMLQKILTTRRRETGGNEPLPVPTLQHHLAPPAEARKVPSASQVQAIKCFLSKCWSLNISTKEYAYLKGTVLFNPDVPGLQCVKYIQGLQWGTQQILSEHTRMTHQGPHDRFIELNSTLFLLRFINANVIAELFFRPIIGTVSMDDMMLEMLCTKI
SF1 mutant ctr: nonselective inhibitor or artifact in SF-1 mutant DAX1 counter-screen. 2,400 compounds, 78% hits. HEK293 StAR-luciferase, SF-1 AF2 mutant, luminescence. shares compounds with DAX1 inh-2. inhibition, % at 6.8 µM;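 active = inhibition above the mean of all tested compounds plus 3 SD, cut at about 3% in these data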;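 also: 0% = DAX-1 transfected cells with DMSO and 100% = cells without DAX-1 with DMSO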
LXRb hcDAF ctr: counter-screen for hcDAF-12 agonists: agonists of human LXR-beta | shares compounds with hcDAF-12 act | 3,400 tested, under 10 active | HEK293 Gal4-LXR tk-luc reporter, luminescence, 24 h; normalized: DMSO 0%, positive control 100% | activation, % at 6.8 µM | AID 743027;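 active = mean percent activation of the reporter above a cutoff set as the average over tested compounds plus their standard deviation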
hcDAF12 conf: confirmation of H. contortus DAF-12 agonists. HEK293 hcDAF-12 lit1-tk-luc reporter, luminescence; % of Δ7-dafachronic acid response. activation, % at 6.8 µM. shares compounds with hcDAF-12 act. 3,400 compounds, 61% hits. AID 743032;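 active = mean activation across triplicate tests above the threshold derived from the earlier primary screen, cut at about 5.5% in these data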;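 also: 0% = DMSO only wells and 100% = 3 µM Δ7-dafachronic acid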
hgDAF12 ag: confirmation of H. glycines DAF-12 agonists; activation, % at 6.8 µM; shares compounds with hgDAF-12 ag; HEK293 GAL4-hgDAF12 luciferase reporter, agonist mode; percent of butyrate response; 3,300 compounds, 80% hits;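 active = mean activation over triplicate wells above the hit cutoff derived from the earlier primary screen, cut at about 11% in these data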;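 also: 0% = DMSO low control and 100% = 2 mM sodium butyrate high control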
LXRb DAF12 ctr: counter-screen for DAF-12 agonists: agonists of human LXR-beta; shares compounds with hgDAF-12 ag; HEK293 Gal4-LXR luciferase reporter, 24 h; activation, % at 6.8 µM; 3,300 tested, under 10 active;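 active = mean activation of the triplicate above a set limit carried over from the primary screen, none filed active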
Numbers without * were called inactive; . = no result given.

SMILES | hcDAF-12 act | DAX1 inh-1 | ssDAF-12 act | hgDAF-12 ag | Rev-erbA mod | DAX1 inh-2 | DAX1 inh confirm | SF1 mutant ctr | LXRb hcDAF ctr | hcDAF12 conf | hgDAF12 ag | LXRb DAF12 ctr
COCCN1Cc2cc(C(=O)OC)c3c(c2C1=O)c1cc(OC)ccc1n3C(=O)c1ccccc1 | -2 | . | -1 | -4 | 3 | -4 | . | . | . | . | . | .
Cc1ccc(Nc2ncnc3nc[nH]c23)cc1Cl | 0 | 4 | 0 | 14* | 0 | 6.4* | 8.1* | 5.5* | . | . | 14* | 1
COc1cccc(-c2nc3ccccc3s2)c1O | 16* | 0 | 3.5* | 25* | -4 | 7.0* | 18* | 8.4* | 2 | 15* | 21* | 1
COc1ccc(OC)c(CN2C(=O)CCCC2(C)c2nnnn2C2CCCC2)c1 (stereo not given) | 0 | . | -1 | 3 | -2 | 0 | . | . | . | . | . | .
O=C(Nc1ccc2nc3n(c(=O)c2c1)CCCC3)c1ccccc1F | 0 | 1 | 0 | 2 | -1 | 1 | . | . | . | . | . | .
COc1cc(SC)ccc1C(=O)Nc1ccccn1 | 10* | -3 | 1.0* | 19* | -2 | 5.0* | 9.6* | 5.2* | 2 | 7.2* | 14* | 1
CCOC(=O)N1CCN(C(=O)C[C@H]2C[C@@]3(C(=O)OC)C(=C[C@H](C4CCCC4)O[C@@H]3C)N(Cc3cccc4ccccc34)C2=O)CC1 | -2 | . | -1 | -3 | -11 | 0 | . | . | . | . | . | .
COc1ccc(C=NNc2nc3ccccc3s2)cc1 | 14* | -1 | 0.9* | 17* | -5 | 11* | 22* | 12* | 2 | 13* | 16* | 1
C[C@@H]1CN(C(=O)OC(C)(C)C)CCN1c1ccc(N2CCN(Cc3ccccc3)[C@@H](C)C2)c(C#N)c1 | -3 | . | -2 | 1 | -6 | -4 | . | . | . | . | . | .
COC(=O)[C@]12C[C@H](CC(=O)N3CCOCC3)C(=O)N(Cc3ccccc3)C1=C[C@H](C(C)(C)C)O[C@@H]2C | 0 | . | -1 | -1 | -5 | -1 | . | . | . | . | . | .
O=C(NC(=S)Nc1ccc(Br)cn1)c1cncc(Br)c1 | -1 | 0 | -1 | 0 | 19 | 0 | . | . | . | . | . | .
C/C=C/COC(=O)c1[nH]c2c(c1C)C(=O)CC(c1ccco1)C2 (stereo not given) | -2 | -4 | 0 | -3 | -10 | 2 | . | . | . | . | . | .
Cn1cccc1C(=O)N1CCN(S(=O)(=O)c2ccc(C(C)(C)C)cc2)CC1 | -3 | . | -1 | -3 | 3 | -1 | . | . | . | . | . | .
c1ccc2sc(Nc3nc4cc5c(cc4s3)OCO5)nc2c1 | 7.4* | 3 | 2.3* | 18* | 6 | 5.4* | 12* | 7.8* | 1 | 8.2* | 17* | 1
N/C(=N\N=C\c1cccc(O)c1)c1nonc1N | 13* | -1 | 3.2* | 20* | -5 | 7.2* | 15* | 11* | 2 | 9.0* | 17* | 1
CC(C)(C)NC(=O)[C@@H](c1cccnc1)N(C(=O)c1ccco1)c1ccc(C(C)(C)C)cc1 | -2 | . | -1 | 3 | -1 | . | . | . | . | . | . | .
O=C(O)c1ccc(N/N=C/c2ccc(-c3ccccc3Cl)o2)cc1 | 9.8* | -1 | 1.3* | 24* | 0 | 9.2* | 26* | 11* | 2 | 12* | 12* | 1
CCC(=O)Nc1cccc(-c2ccc(N3CCCCC3)nn2)c1 | 5.9* | -1 | 0 | 14* | 3 | 15* | 10* | 4.7* | . | . | 15* | 1
COc1ccccc1C(=O)Nc1nnc(-c2ccco2)s1 | 15* | 4.5* | 2.0* | 19* | 0 | 8.4* | 12* | 9.0* | 1 | 14* | 21* | 1
Cc1ccccc1C(=O)Nc1nnc(-c2ccco2)s1 | 9.4* | -1 | 1.1* | 16* | 5 | 5.2* | 9.0* | 4.1* | 1 | 8.2* | 12* | 1
CC1CCN(c2nc3ccc(C(=O)NCCCN4CCCCC4C)cc3s2)CC1 (stereo not given) | 4 | -2 | 1.6* | 15* | 1 | 7.2* | 12* | 7.1* | . | . | 15* | 1
CCOC(=O)C(=O)N=Nc1c(O)n(C)c2ccccc12 | 3 | 1 | -1 | -1 | -4 | 1 | . | . | . | . | . | .
Cc1[nH]c2ccccc2c1-c1csc(N)n1 | 1 | -1 | -1 | 2 | 1 | -1 | . | . | . | . | . | .
COc1ccc(C(=O)Nc2nc3ccccc3c(=O)[nH]2)cc1 | 6.9* | 2 | 1.1* | 19* | 4 | 6.3* | 14* | 8.8* | 1 | 5 | 17* | 1
CC(C)C[C@H]1COc2cc(Br)ccc2S(=O)(=O)N1Cc1cn(Cc2ccc(F)cc2)nn1 | 0 | . | -1 | 4 | 4 | 1 | . | . | . | . | . | .
SMILES | hcDAF-12 act | DAX1 inh-1 | ssDAF-12 act | hgDAF-12 ag | Rev-erbA mod | DAX1 inh-2 | DAX1 inh confirm | SF1 mutant ctr | LXRb hcDAF ctr | hcDAF12 conf | hgDAF12 ag | LXRb DAF12 ctr
C(=N\Nc1nc2ccccc2s1)/c1ccc2c(c1)OCO2 | 17* | 2 | 4.5* | 17* | 0 | 8.2* | 19* | 12* | 2 | 9.6* | 24* | 1
O=C(CCCc1ccccn1)c1ccccc1 | 7.7* | 1 | 0 | 18* | -2 | 5.6* | 11* | 5.8* | 1 | 3 | 11* | 1
CC1C2CC(C/C2=N/NC(=O)c2cccs2)C1(C)C (stereo not given) | 3 | 3 | 0 | 13* | -6 | 5.0* | 1 | 1 | . | . | 0 | 0
O=C(Nc1ccc(F)cc1F)c1cc(-c2ccc(Cl)cc2)nc2ccccc12 | -1 | . | -1 | 1 | 5 | 0 | . | . | . | . | . | .
O=C(N/N=C/c1ccc(-c2ccccc2Cl)o1)c1ccccc1 | 0 | 2 | -1 | 3 | 1 | 0 | . | . | . | . | . | .
Oc1cccc(-c2nc3ccccc3s2)c1 | 21* | -1 | 3.6* | 17* | -3 | 5.3* | 11* | 8.3* | 2 | 16* | 24* | 1

Screening results from PubChem.
